# In PubChem BioAssay (NCATS):
# Inconclusive results are not listed. Entries that show only a call come without a potency. Active and inactive are the calls of the source. The call rests on the fitted dose curve; in most records, active means well fitted curve in the direction sought with a large enough effect; inconclusive means small, poorly fitted or top-dose-only effect, or another doubt; inactive means no such curve, though single readings can be large; an effect the other way counts as inactive or inconclusive.
# Key:
# [1] = test system: Zika virus NS2B-NS3 protease (linked construct); assay: Confirmatory screen NINDS AMC qHTS for Zika virus inhibitors (AID 1347152); further: nearly all actives have a fitted effect of over 70% in size; further: potency means the concentration at half of the fitted maximal effect
# Method in brief: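 In this dose-response qHTS, AMC release from 10 microM Bz-Nle-KRR-AMC by 1 nM linked protease is measured over 15 minutes (about 20% conversion) at pH 8.0. Percent inhibition is fitted to a 4-parameter Hill curve.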
# [2] = Confirmatory screen NINDS Rhodamine qHTS for Zika virus inhibitors (AID 1347161); further: nearly all actives have a fitted effect of over 60% in size; further: potency means the concentration at half of the fitted maximal effect
# Method in brief: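 Enzyme (25 nM, linked NS2B-NS3) was preincubated 15 min with compound in 10 mM Tris-HCl pH 8.0, 0.01% Tween 20. Rhodamine110 substrate (1.5 microM) was then added and fluorescence read at start and after 15 min.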
# [3] = Confirmation and Secondary Assay for Modulators of Hemoglobin Beta Chain Splicing at IVS2 705 locus (AID 930);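 further: HeLa cells stably expressing the EGFP-705 splicing reporter; GFP fluorescence per well restored by corrected splicing of the IVS2-705 intron in EGFP; series mostly up to about 46 µM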
# Method in brief: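 Stable HeLa line with EGFP disrupted by mutant beta-globin intron 2 (705). Overnight attachment, then 2 days of compound at 37C, 5% CO2. Signal: peak GFP intensity summed over objects 5-250 µm.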
# [4] = target: Rap guanine nucleotide exchange factor 3 (Homo sapiens) (UniProt O95398); assay: Confirmatory qHTS for antagonist of cAMP-regulated guanine nucleotide exchange factor 3 (EPAC1) (AID 1645880); further: nearly all actives have a fitted effect of over 55% in size; further: potency means the concentration at half of the fitted maximal effect
# Sequence of Rap guanine nucleotide exchange factor 3 (Homo sapiens) (O95398 whole entry, looked up): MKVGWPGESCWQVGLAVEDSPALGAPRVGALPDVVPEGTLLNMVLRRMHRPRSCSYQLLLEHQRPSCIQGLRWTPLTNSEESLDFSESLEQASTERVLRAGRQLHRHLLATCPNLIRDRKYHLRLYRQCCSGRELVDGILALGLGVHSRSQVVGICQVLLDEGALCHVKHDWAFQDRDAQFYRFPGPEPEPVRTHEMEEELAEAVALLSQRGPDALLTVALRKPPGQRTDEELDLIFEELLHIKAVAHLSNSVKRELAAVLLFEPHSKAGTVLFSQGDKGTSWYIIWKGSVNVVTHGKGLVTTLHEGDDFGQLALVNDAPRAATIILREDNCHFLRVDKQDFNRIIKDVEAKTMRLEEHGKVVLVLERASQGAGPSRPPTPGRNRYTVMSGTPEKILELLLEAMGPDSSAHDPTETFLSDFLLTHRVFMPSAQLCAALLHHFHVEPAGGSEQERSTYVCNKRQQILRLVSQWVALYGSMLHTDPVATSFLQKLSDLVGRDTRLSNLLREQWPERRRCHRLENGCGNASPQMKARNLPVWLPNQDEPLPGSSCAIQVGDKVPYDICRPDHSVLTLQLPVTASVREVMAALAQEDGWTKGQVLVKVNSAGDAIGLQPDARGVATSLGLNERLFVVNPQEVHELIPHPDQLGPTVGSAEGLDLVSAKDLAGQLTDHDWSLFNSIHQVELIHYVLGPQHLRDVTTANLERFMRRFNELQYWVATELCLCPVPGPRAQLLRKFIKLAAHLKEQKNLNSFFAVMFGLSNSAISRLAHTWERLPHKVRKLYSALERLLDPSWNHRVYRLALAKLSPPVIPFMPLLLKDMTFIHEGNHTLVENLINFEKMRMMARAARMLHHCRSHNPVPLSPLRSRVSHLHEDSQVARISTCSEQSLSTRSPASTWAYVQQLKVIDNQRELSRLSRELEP
# Method in brief: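 Released BODIPY-GDP fluoresces less than Rap1-bound BODIPY-GDP; the signal is followed at 480/540 nm at 5-min intervals over 30 min, after 5 min at room temperature. Reactions contain 100 nM EPAC1, 250 nM RAP1B-BODIPY-GDP and 50 uM GDP; results are normalized to ATA and DMSO.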
# [5] = target: Rap guanine nucleotide exchange factor 4 (Homo sapiens) (UniProt Q8WZA2); assay: Confirmatory qHTS for antagonist of cAMP-regulated guanine nucleotide exchange factor 4 (EPAC2) (AID 1645885); further: nearly all actives have a fitted effect of over 25% in size; further: potency means the concentration at half of the fitted maximal effect
# Sequence of Rap guanine nucleotide exchange factor 4 (Homo sapiens) (Q8WZA2 whole entry, looked up): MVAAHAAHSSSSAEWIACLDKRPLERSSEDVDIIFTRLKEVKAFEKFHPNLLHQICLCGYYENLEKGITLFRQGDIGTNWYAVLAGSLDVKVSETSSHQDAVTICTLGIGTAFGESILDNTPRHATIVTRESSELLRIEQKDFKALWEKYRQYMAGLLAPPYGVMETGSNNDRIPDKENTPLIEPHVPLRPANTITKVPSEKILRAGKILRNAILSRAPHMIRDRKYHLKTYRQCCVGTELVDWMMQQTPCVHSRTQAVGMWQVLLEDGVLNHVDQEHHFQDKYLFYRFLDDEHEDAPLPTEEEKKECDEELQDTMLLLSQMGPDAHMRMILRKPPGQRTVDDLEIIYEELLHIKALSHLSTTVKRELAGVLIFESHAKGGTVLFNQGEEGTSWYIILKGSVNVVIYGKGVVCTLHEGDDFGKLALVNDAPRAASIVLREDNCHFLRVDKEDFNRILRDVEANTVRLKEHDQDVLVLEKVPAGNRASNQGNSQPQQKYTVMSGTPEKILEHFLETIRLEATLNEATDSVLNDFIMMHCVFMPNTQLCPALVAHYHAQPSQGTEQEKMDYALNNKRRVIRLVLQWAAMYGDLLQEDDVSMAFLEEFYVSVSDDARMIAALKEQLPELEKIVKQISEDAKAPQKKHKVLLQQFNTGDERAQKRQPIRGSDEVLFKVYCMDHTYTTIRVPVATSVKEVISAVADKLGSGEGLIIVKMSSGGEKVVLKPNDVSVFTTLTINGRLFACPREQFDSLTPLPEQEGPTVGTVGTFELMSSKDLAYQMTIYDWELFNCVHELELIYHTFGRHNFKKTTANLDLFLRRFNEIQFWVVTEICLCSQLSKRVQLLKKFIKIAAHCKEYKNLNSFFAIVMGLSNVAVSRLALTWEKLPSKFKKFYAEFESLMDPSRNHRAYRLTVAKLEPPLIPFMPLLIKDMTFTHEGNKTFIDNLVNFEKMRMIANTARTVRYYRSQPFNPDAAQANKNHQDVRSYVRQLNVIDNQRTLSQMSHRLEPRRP
# [6] = test system: Zika virus NS2B-NS3 protease (linked construct); assay: 384 well plate NINDS Rhodamine confirmatory qHTS for Zika virus inhibitors (AID 1347164); further: nearly all actives have a fitted effect of over 65% in size; further: potency means the concentration at half of the fitted maximal effect
# Method in brief: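 Compounds are incubated about 15 minutes with linked protease (5, 30 or 60 nM final). Rhodamine 110-tagged Ac-LKRR substrate (10 microM final) is added and fluorescence measured after 25 minutes.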
# [7] = HPAF-II 24hr Apoptosis Induction qHTS against the NCATS CANVASS Library (AID 1347356)
# Method in brief: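 Caspase-Glo 3/7 luminescence, read after 15 min room-temperature development, measures apoptosis in HPAF-II cells treated 24 h at 37 degrees C with an 11-point concentration series; 500 cells/well; doxorubicin control.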
# [8] = HEK293 18hr Apoptosis Induction qHTS against the NCATS CANVASS Library (AID 1347357)
# Method in brief: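 Luminescent caspase-3/7 signal is measured in HEK293 cells exposed for 18 hours to an 11-point concentration series; doxorubicin serves as the plate control.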
# [9] = HPAF-II 12hr Apoptosis Induction qHTS against the NCATS CANVASS Library (AID 1347358)
# Method in brief: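 Caspase-3/7 activation by DEVD-substrate luminescence (Caspase-Glo 3/7, 15 min, room temperature) after a 12-hour compound exposure in 11 concentrations, of HPAF-II pancreatic cells seeded at 500/well in DMEM with 10% FBS.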
# [10] = HEK293 24hr Apoptosis Induction qHTS against the NCATS CANVASS Library (AID 1347359)
# Method in brief: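 HEK293 cells (500/well, DMEM + 10% FBS) were exposed to compounds in an 11-point series for 24 hours at 37 degrees C, then caspase-3/7 activity was read by Caspase-Glo DEVD luciferase luminescence after 15 min.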
# [11] = HPAF-II 18hr Apoptosis Induction qHTS against the NCATS CANVASS Library (AID 1347360)
# Method in brief: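 Apoptosis was scored as caspase-3/7 activity in HPAF-II pancreatic cancer cells treated 18 hours with an 11-point concentration series.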
# [12] = HEK293 12hr Apoptosis Induction qHTS against the NCATS CANVASS Library (AID 1347361)
# Method in brief: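 Apoptosis in HEK293 was scored as caspase-3/7 luminescence following 12 h treatment with a compound concentration series in qHTS format.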
# [13] = target: Luciferin 4-monooxygenase (Photinus pyralis) (UniProt P08659); assay: Firefly luciferase counterscreen qHTS: Assay Interference Panel against the NCATS CANVASS Library (AID 1347363); further: series mostly up to about 57 µM
# Sequence of Luciferin 4-monooxygenase (Photinus pyralis) (P08659 whole entry, looked up): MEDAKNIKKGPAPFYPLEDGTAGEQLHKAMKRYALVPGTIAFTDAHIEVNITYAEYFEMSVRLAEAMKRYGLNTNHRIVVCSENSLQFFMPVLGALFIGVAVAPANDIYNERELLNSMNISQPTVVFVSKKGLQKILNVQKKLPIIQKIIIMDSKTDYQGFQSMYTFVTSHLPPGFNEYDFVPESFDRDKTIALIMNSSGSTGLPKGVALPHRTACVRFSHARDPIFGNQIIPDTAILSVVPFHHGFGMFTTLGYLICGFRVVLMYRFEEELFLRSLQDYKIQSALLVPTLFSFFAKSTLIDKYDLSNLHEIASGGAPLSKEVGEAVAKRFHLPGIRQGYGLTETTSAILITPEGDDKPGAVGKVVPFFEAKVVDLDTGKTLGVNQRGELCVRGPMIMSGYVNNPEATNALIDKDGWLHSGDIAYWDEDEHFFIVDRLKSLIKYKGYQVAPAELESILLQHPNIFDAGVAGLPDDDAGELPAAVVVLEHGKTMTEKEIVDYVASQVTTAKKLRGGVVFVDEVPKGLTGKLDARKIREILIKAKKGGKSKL
# Method in brief: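 Purified P. pyralis luciferase was added to compounds (11-point series) preincubated 15 min at room temperature with substrate containing 0.013 mM D-luciferin and 0.013 mM ATP; luminescence was read after 5 min.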
# [14] = KB-8-5-11 Cancer Cell Toxicity qHTS against the NCATS CANVASS Library (AID 1347364); further: nearly all actives have a fitted effect of over 75% in size; further: potency means the concentration at half of the fitted maximal effect
# Method in brief: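 Viability read as CellTiter-Glo luminescence after 72 h at 37 °C, 5% CO2. 11-point compound series on 500 KB-8-5-11 cells/well in DMEM/10% FBS. Follow-up plating included 1 uM tariquidar in the medium.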
# [15] = qHTS for ATAD5 Agonist screened against the NCATS CANVASS Library (AID 1347367);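 further: luciferase reporter driven by ATAD5 which rises upon DNA damage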
# Method in brief: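 Step one plated reporter cells and let them acclimate 5hr. Step two pinned compounds with MMS as positive and 0.46% DMSO as negative control. After 16hr incubation, fluorescence viability then luminescence were read.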
# [16] = MCF7 Cancer Cell Toxicity qHTS against the NCATS CANVASS Library (AID 1347369); further: potency means the concentration at half of the fitted maximal effect
# Method in brief: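 Cytotoxicity is measured by ATP content: MCF7 cells at 500 per well receive an 11-point compound series and, after 72 hr at 37C, are lysed with CellTiterGlo for luminescence.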
# [17] = qHTS for ATAD5 Antagonist screened against the NCATS CANVASS Library (AID 1347370); further: nearly all actives have a fitted effect of over 65% in size; further: potency means the concentration at half of the fitted maximal effect
# Method in brief: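 Compounds (11-point) co-dosed with 10 µM 5-FUrd for 16 h at 37 °C onto HEK293T-ATAD5 luciferase reporter cells. Viability measured by CellTiter-Fluor fluorescence, then ATAD5 reporter signal by luminescence.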
# [18] = target: Nuclear receptor subfamily 1 group I member 3 (Homo sapiens) (UniProt Q14994); assay: qHTS for Constitutive Androstane Receptor (CAR) Antagonist screened against the NCATS CANVASS Library (AID 1347372); further: potency means the concentration at half of the fitted maximal effect
# Sequence of Nuclear receptor subfamily 1 group I member 3 (Homo sapiens) (Q14994 whole entry, looked up): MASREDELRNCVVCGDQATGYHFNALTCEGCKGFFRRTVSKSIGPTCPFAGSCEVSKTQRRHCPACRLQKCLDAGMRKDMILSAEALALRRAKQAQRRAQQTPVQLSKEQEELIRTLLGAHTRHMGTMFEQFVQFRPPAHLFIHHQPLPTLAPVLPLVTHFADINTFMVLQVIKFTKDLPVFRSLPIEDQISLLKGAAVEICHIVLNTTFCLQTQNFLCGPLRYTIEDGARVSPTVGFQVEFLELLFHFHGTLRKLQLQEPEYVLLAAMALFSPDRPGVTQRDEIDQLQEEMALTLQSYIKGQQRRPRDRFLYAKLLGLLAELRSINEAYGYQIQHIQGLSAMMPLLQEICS
# Method in brief: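 Cells were seeded and left 4hr to attach, then received compound at 11 concentrations and 50 nM CITCO. Following 24hr incubation, fluorescence viability and luciferase luminescence were read sequentially.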
# [19] = target: Nuclear receptor subfamily 1 group I member 3 (Homo sapiens) (UniProt Q14994); assay: qHTS for Constitutive Androstane Receptor (CAR) Agonist screened against the NCATS CANVASS Library (AID 1347373);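 further: every well also contained 1.5 µM PK11195 alongside the test compound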
# Method in brief: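 Agonist mode with 1.5uM PK11195 present: compounds for 24hr on HepG2-hCAR-CYP2B6 cells. CellTiter-Fluor fluorescence (ex 405, em 540 nm) gives viability; ONE-Glo luminescence reports CAR activation.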
# [20] = qHTS for Hypoxia signaling pathway (HIF-1) antagonists against the NCATS CANVASS Library (AID 1347374); further: nearly all actives have a fitted effect of over 60% in size; further: potency means the concentration at half of the fitted maximal effect
# Method in brief: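 Antagonism scored as loss of CoCl2-driven (60 uM stock added) HRE beta-lactamase signal, read by CCF4 FRET at 460/530 nm. Compounds were tested in an 11-point series on ME-180 reporter cells for 17 hrs at 37C, with parallel CellTiter-Glo cytotoxicity.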
compound,measurement,setting,value
CN(C(=O)Cc1ccc(Cl)c(Cl)c1)[C@@H](CN1CCCC1)c1cccc(OCC(=O)O)c1,Potency,[1],inactive
same,Potency,[2],inactive
COC(=O)c1cc2c(cn1)[nH]c1ccccc12,Potency,[1],24.1 µM (active)
CC(C)=CCCC1(C)C=Cc2c(O)c3c(c(CC=C(C)C)c2O1)OC12C(=CC4CC1C(C)(C)OC2(C/C=C(/C)C(=O)O)C4O)C3=O (stereo unspecified),outcome,[3],inactive
same,Potency,[2],2.78 µM (active)
same,Potency,[4],28 µM (active)
same,Potency,[5],inactive
CNc1ccc2oc(C[C@@H]3OC4(CC[C@@H]3C)O[C@H]([C@@H](C)C(=O)c3ccc[nH]3)[C@H](C)C[C@H]4C)nc2c1C(=O)O (stereo partly specified),Potency,[1],19.2 µM (active)
same,Potency,[2],9.87 µM (active)
same,Potency,[6],44.7 µM (active)
Oc1c(Cl)c(Cl)c(Cl)c(Cl)c1Cl,outcome,[3],inactive
same,Potency,[2],4.47 µM (active)
same,Potency,[6],70.8 µM (active)
Ic1cncc(OC[C@@H]2CCN2)c1,Potency,[2],34.9 µM (active)
same,Potency,[6],inactive
COc1cc2c(cc1OCC1CCCC1)N([S+](=O)([O-])c1ccc(Oc3ccccc3)cc1)CC21CCN(CC(=O)O)CC1,Potency,[1],inactive
COc1ccc2c3c([nH]c2c1)C(C)=NCC3,outcome,[3],inactive
same,outcome,[7],inactive
same,Potency,[8],inactive
same,outcome,[9],inactive
same,Potency,[10],inactive
same,outcome,[11],inactive
same,Potency,[12],inactive
same,outcome,[13],inactive
same,Potency,[14],inactive
same,Potency,[15],inactive
same,Potency,[16],inactive
same,Potency,[17],16.6 µM (active)
same,Potency,[18],inactive
same,outcome,[19],inactive
same,Potency,[20],inactive
COc1ccc2c(c1)[nH]c1c(C)nccc12,outcome,[3],inactive
same,outcome,[7],inactive
same,Potency,[8],inactive
same,outcome,[9],inactive
same,Potency,[10],inactive
same,outcome,[11],inactive
same,Potency,[12],inactive
same,outcome,[13],inactive
same,Potency,[14],38.2 µM (active)
same,Potency,[15],inactive
same,Potency,[16],34 µM (active)
same,Potency,[17],2.41 µM (active)
same,Potency,[18],inactive
same,outcome,[19],inactive
same,Potency,[20],17.2 µM (active)
C=C1[C@@H](C)[C@H]2[C@H](Cc3ccccc3)NC(=O)[C@]23OC(=O)/C=C/[C@H](O)CCC[C@@H](C)C/C=C/[C@H]3[C@@H]1O,outcome,[7],inactive
same,Potency,[8],inactive
same,outcome,[9],inactive
same,Potency,[10],inactive
same,outcome,[11],inactive
same,Potency,[12],inactive
same,outcome,[13],inactive
same,Potency,[14],9.35 µM (active)
same,Potency,[15],inactive
same,Potency,[16],inactive
same,Potency,[17],inactive
same,Potency,[18],8.31 µM (active)
same,outcome,[19],inactive
same,Potency,[20],2.11 µM (active)
CN1C(=O)CCS(=O)(=O)[C@H]1c1ccc(Cl)cc1,outcome,[3],inactive
CN1Cc2ccccc2[C@@H]2c3cccc4[nH]cc(c34)C[C@H]21,Potency,[4],inactive
same,Potency,[5],inactive
O=C1CS[C@@H](c2ccccc2Cl)c2cc(Cl)ccc2N1,Potency,[4],inactive
same,Potency,[5],49.4 µM (active)
CC1OC(=O)C(C(C)C)NC(=O)C(C(C)C)OC(=O)C(C(C)C)NC(=O)C(C)OC(=O)C(C(C)C)NC(=O)C(C(C)C)OC(=O)C(C(C)C)NC(=O)C(C)OC(=O)C(C(C)C)NC(=O)C(C(C)C)OC(=O)C(C(C)C)NC1=O (stereo unspecified),outcome,[3],inactive
